The list is not random: actives were taken first. Their share in the collection is about 9.9%.
KB-V1 cytotox: KB-V1 MDR subline cytotoxicity | KB-V1 MDR cells viability, CellTiter-Glo, 72 h | Potency, µM (series often up to 46.1 µM), hits mostly cytotoxic | hit rate 3.4% among 400,000 | AID 1347076; note: potency is the fitted concentration of half-maximal effect; % is set by controls: 0 for no effect and ±100 for the full control effect; nearly all actives have a fitted effect of over 60% in size
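Compound-treated KB-V1 multidrug-resistant cells, 72 h, 37 degrees C; viability by CellTiter-Glo. Fitted qHTS curves give the values.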
MCF10A rerep: DNA re-replication induction in MCF 10a cells; hit rate 2.9% among 350,000; Potency, µM (highest dose often 46.1 µM), for the others: at the highest dose activity, positive = re-replication, usual class: activators; MCF 10A DNA re-replication, Hoechst nuclear intensity, 48 h; note: potency is the fitted concentration of half-maximal effect; % of control where 0% means no effect; nearly all actives have a fitted effect of over 50% in size
KB-3-1 tox: KB-3-1 parental cell cytotoxicity | KB-3-1 viability, CellTiter-Glo ATP luminescence, 72 h | Potency, µM (top dose mostly 46.1 µM), actives largely listed as cytotoxic | hit rate 1.4% among 400,000 | AID 1347075; note: potency is the fitted concentration of half-maximal effect; % is set by controls: 0 for no effect and ±100 for the full control effect; nearly all actives have a fitted effect of over 60% in size
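Parental KB-3-1 adenocarcinoma cells in phenol-red-free DMEM with 10% FBS were pin-treated with compounds at several concentrations, incubated 72 h at 37 °C, and viability read by CellTiter-Glo luminescence; concentration-effect curves were fitted after normalization.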
IL1B secr inh: blocks inflammasome-driven IL-1 beta release; THP-1 LPS/ATP IL-1B secretion, AlphaLISA, 16 h; hits give low values; activity change, % at 57.5 µM; hit rate 4.7% among 360,000; in the data active = activity change below about -50%; inconclusive = mostly about -30% to -49%; note: % is set by controls: 0 for no effect and ±100 for the full control effect
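THP-1 cells pretreated 1 hr with compounds (up to 57.5 uM final), then stimulated with LPS (250 ng/mL final) plus ATP (1.25 mM final); secreted IL-1B measured by AlphaLISA after 16 hr, decreased signal indicating inhibition.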
SW480 rerep: inducers of DNA re-replication in SW480 colon cancer cells; SW480 DNA re-replication, Hoechst DNA content imaging, 48 h; Potency, µM (titrated, usually from 46.1 µM), for the others: at the top dose re-replication activation, hits mostly activators; hit rate 1.8% among 340,000; AID 624297; note: potency is the fitted concentration of half-maximal effect; % of control where 0% means no effect; nearly all actives have a fitted effect of over 55% in size
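Image-based read-out: total Hoechst fluorescence of nuclei (405 nm excitation, 500-530 nm emission), with hits raising the fraction of high-intensity nuclei. SW480 colon cells incubated 48 hr with compounds at 37 C.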
The depositor's hits bear a star; i = inactive; ? = inconclusive; . = not tested or not shown. Unless noted, calls come from the whole dose curve; as a rule, active = well fitted curve in the direction sought with a large enough effect; inconclusive = small, poorly fitted or top-dose-only effect, or another doubt; inactive = no such curve, though single readings can be large; an effect the other way counts as inactive or inconclusive.

SMILES | KB-V1 cytotox | MCF10A rerep | KB-3-1 tox | IL1B secr inh | SW480 rerep
CCC1CSC(Nc2ccc(C(=O)/C=C/c3cccc(C)c3)cc2)=N1 (stereo not drawn) | i | 16.4µM* | ? | -87.4* | ?
COc1ccccc1NC(=O)N(C)C[C@@H]1OCc2cnnn2CCCC(=O)N([C@H](C)CO)C[C@@H]1C | i | . | i | 39.7 | .
NS(=O)(=O)c1ccc(NC(=O)/C=C/c2cccs2)cc1 | i | -1.7% | i | 16.8 | 23.1µM*
C[C@H](CO)N1C[C@H](C)[C@@H](CN(C)S(=O)(=O)c2ccccc2)Oc2c(NC(=O)Nc3ccc4c(c3)OCO4)cccc2C1=O | i | 2.3% | i | -60.8* | -0.5%
O=C(CSc1ccc(S(=O)(=O)N2CCCC2)cn1)Nc1ccc([N+](=O)[O-])cc1C(F)(F)F | 5.17µM* | 18.1% | ? | -11.6 | 4.1%
CN1CCC(N(C)C(=O)c2cc(=O)c3ccccc3o2)CC1 | i | 7.4% | i | -2.1 | -0.5%
CCOC(=O)c1ccccc1NC(=O)c1c(F)c(F)c(F)c(F)c1F | i | 20.6µM* | i | -69.4* | ?
Cc1ccc(-c2ccc(=O)n(Cc3cccc(Br)c3)n2)cc1 | 16.4µM* | ? | ? | -77.6* | ?
Cn1cc(CN2CCC(n3nccc3NC(=O)c3ccccc3Cl)CC2)c2ccccc21 | i | ? | i | -82.4* | ?
CCCN[C@@H]1C(=O)N2C(C(=O)OCCC)=C(C)CS[C@H]12 | ? | 16.9% | i | -3.4 | 17.6%
CCOC(=O)N1CCC(N(CCCOC)C(=O)Nc2cccc(OC)c2)CC1 | i | 3.1% | i | 23.0 | -3.2%
Cc1ccc(S(=O)(=O)NCc2ccccc2)cc1C(=O)NCC(=O)Nc1c(C)cccc1C | i | . | i | -0.1 | .
NCC(O)(c1ccc(Cl)cc1)c1ccc(Cl)cc1 | i | ? | i | -56.1* | 7.4%
CSc1nn2c(C(F)(F)F)cc(C(F)(F)F)nc2c1C(N)=O | i | -2.4% | i | 0.0 | -9.5%
CC(NC(=O)COC(=O)COc1cccc2c1OC(C)(C)C2)c1ccccc1 (stereo not drawn) | i | ? | i | i | -8.7%
COc1ccc(NC(=O)Nc2ccc(Cc3ccncc3)cc2)c(OC)c1 | i | ? | ? | -51.4* | -6.2%
CCOC(=O)N1CCN(CC(=O)Nc2nnc(C(F)(F)F)s2)CC1 | i | -0.2% | i | 30.5 | -2.6%
O=C(CN1C(=O)CCc2cc(S(=O)(=O)N3CCOCC3)ccc21)Nc1cccc(Cl)c1 | i | . | i | . | .
CC(=O)NCCNc1nc(NCc2cccs2)nc2ccsc12 | i | . | i | 111.1 | .
CCCC(=O)c1ccc(N2CCN(C(=O)c3ccc(Br)cc3)CC2)c(F)c1 | i | 6.6% | i | -1.9 | 0.1%
CC(C)C[C@H]1CN(CCCC[C@H]2CNC(=O)C(=O)N2CC2CCCCC2)C(=O)C(=O)N1Cc1ccccc1 | i | . | i | -72.4* | .
C[C@H](O)[C@@H]1C(=O)N2CCc3c([nH]c4ccccc34)[C@@H]2C[C@@H]1N(C)S(=O)(=O)c1ccccc1 | i | . | i | -15.2 | .
CC1Cc2cc(S(=O)(=O)NCc3ccc(N(C)C)cc3)ccc2N1C(=O)C1CCC1 (stereo not drawn) | i | . | ? | . | .
CC(C)c1ccc(/C=C2\SC(=O)N(CC(=O)NC3C=CS(=O)(=O)C3)C2=O)cc1 (stereo not drawn) | i | -5.6% | i | -90.1* | -8.2%
O=C(Nc1ccc([N+](=O)[O-])cc1)N1CCc2ccccc2C1 | ? | ? | i | -89.9* | -2.8%
SMILES | KB-V1 cytotox | MCF10A rerep | KB-3-1 tox | IL1B secr inh | SW480 rerep
CCN(CC)CCNCC(O)(c1ccc(Cl)cc1)c1ccc(Cl)cc1 | i | 6.8% | i | -86.6* | ?
Cc1ccc(CNC(=O)Cn2ccc3cc(S(=O)(=O)N4CCCC4)ccc32)o1 | i | 9.5% | i | 13.3 | -4.3%
COc1ccc(CCNC(=O)c2ccc3c(c2)N(Cc2ccc(F)cc2)CCS3)c(OC)c1 | i | -0.9% | ? | -54.8* | 2.8%
O=C(CCS(=O)(=O)c1ccc(F)cc1)Nc1nnc(-c2ccco2)o1 | i | ? | i | -19.9 | 18.4µM*
O=C1C(C=Nc2ccccc2O)=C(O)c2ccccc21 | i | 5.17µM* | i | 26.2 | ?
Cc1ccc(C(=O)C[n+]2cc(-c3ccc(C)cc3)n3c2CCCCC3)cc1 | i | ? | 0.92µM* | -96.0* | 11.2%
COc1ccc(CCC(=O)NCc2ccc3c(c2)CCN3C(=O)c2ccc(Cl)cc2)cc1 | i | . | i | . | .
COc1ccccc1NC(=O)CSc1nncs1 | i | 0.6% | i | 13.1 | 7.5%

Source: PubChem
